# According to PubChem BioAssay AID1508601 (ICCB-Longwood Screening Facility, Harvard Medical School, 2020):
# Out of some 5,700 compounds screened, about 85 (1%) were called active. Cut-off read from the data, not from the text of the source: active = p53-positive nuclei above about 36% (passing the limit was not always enough); inactive = the rest. What follows is part of a selection rich in actives, with near analogues and random picks from the rest.
# Tests used:
# [1] = nuclear p53 accumulation, HPV+ cells – imaging, p53-positive nuclei imaging, 24 h, 48 h (AID 1508601); settings: 24/48 h
# [2] = biological target: Cellular tumor antigen p53 (Homo sapiens) (UniProt P04637); assay: as above; settings: 24/48 h, stronger effect = higher value
# [3] = measured here: cell number at 24 h, concentration not given here
# [4] = measured here: cell number at 48 h, concentration not given here
# [5] = measured here: p53 positive nuclei at 24 h, concentration not given here
# [6] = measured here: cell number at 24 h, Library stock concentration: 500 nM
# [7] = measured here: cell number at 24 h, Library stock concentration: 1.5 uM
# [8] = measured here: cell number at 24 h, Library stock concentration: 4.6 uM
# [9] = measured here: cell number at 24 h, Library stock concentration: 13.7 uM
# [10] = measured here: cell number at 24 h, Library stock concentration: 41 uM
# [11] = measured here: cell number at 24 h, Library stock concentration: 123 uM
# [12] = measured here: cell number at 24 h, Library stock concentration: 370 uM
# [13] = measured here: cell number at 24 h, Library stock concentration: 1.111 mM
# [14] = measured here: cell number at 24 h, Library stock concentration: 3.333 mM
# [15] = measured here: cell number at 24 h, Library stock concentration: 10 mM
# [16] = measured here: cell number at 48 h, Library stock concentration: 500 nM
# [17] = measured here: cell number at 48 h, Library stock concentration: 1.5 uM
# [18] = measured here: cell number at 48 h, Library stock concentration: 4.6 uM
# [19] = measured here: cell number at 48 h, Library stock concentration: 13.7 uM
# [20] = measured here: cell number at 48 h, Library stock concentration: 41 uM
# [21] = measured here: cell number at 48 h, Library stock concentration: 123 uM
# [22] = measured here: cell number at 48 h, Library stock concentration: 370 uM
# [23] = measured here: cell number at 48 h, Library stock concentration: 1.111 mM
# [24] = measured here: cell number at 48 h, Library stock concentration: 3.333 mM
# [25] = measured here: cell number at 48 h, Library stock concentration: 10 mM
# [26] = Library stock concentration: 500 nM
# [27] = Library stock concentration: 1.5 uM
# [28] = Library stock concentration: 4.6 uM
# [29] = Library stock concentration: 13.7 uM
# [30] = Library stock concentration: 41 uM
# [31] = Library stock concentration: 123 uM
# [32] = Library stock concentration: 370 uM
# [33] = Library stock concentration: 1.111 mM
# [34] = Library stock concentration: 3.333 mM
# [35] = Library stock concentration: 10 mM
# [36] = measured here: p53 positive nuclei at 24 h, Library stock concentration: 500 nM
# [37] = measured here: p53 positive nuclei at 24 h, Library stock concentration: 1.5 uM
# [38] = measured here: p53 positive nuclei at 24 h, Library stock concentration: 4.6 uM
# [39] = measured here: p53 positive nuclei at 24 h, Library stock concentration: 13.7 uM
# [40] = measured here: p53 positive nuclei at 24 h, Library stock concentration: 41 uM
# [41] = measured here: p53 positive nuclei at 24 h, Library stock concentration: 123 uM
# [42] = measured here: p53 positive nuclei at 24 h, Library stock concentration: 370 uM
# [43] = measured here: p53 positive nuclei at 24 h, Library stock concentration: 1.111 mM
# [44] = measured here: p53 positive nuclei at 24 h, Library stock concentration: 3.333 mM
# [45] = measured here: p53 positive nuclei at 24 h, Library stock concentration: 10 mM
# [46] = measured here: cell number at 24 h, Library stock concentration: 80 uM
# [47] = measured here: cell number at 24 h, Library stock concentration: 400 uM
# [48] = measured here: cell number at 24 h, Library stock concentration: 2 mM
# [49] = measured here: cell number at 48 h, Library stock concentration: 80 uM
# [50] = measured here: cell number at 48 h, Library stock concentration: 400 uM
# [51] = measured here: cell number at 48 h, Library stock concentration: 2 mM
# [52] = Library stock concentration: 80 uM
# [53] = Library stock concentration: 400 uM
# [54] = Library stock concentration: 2 mM
# [55] = measured here: p53 positive nuclei at 24 h, Library stock concentration: 80 uM
# [56] = measured here: p53 positive nuclei at 24 h, Library stock concentration: 400 uM
# [57] = measured here: p53 positive nuclei at 24 h, Library stock concentration: 2 mM
# Sequence of Cellular tumor antigen p53 (Homo sapiens) (P04637 whole entry, looked up): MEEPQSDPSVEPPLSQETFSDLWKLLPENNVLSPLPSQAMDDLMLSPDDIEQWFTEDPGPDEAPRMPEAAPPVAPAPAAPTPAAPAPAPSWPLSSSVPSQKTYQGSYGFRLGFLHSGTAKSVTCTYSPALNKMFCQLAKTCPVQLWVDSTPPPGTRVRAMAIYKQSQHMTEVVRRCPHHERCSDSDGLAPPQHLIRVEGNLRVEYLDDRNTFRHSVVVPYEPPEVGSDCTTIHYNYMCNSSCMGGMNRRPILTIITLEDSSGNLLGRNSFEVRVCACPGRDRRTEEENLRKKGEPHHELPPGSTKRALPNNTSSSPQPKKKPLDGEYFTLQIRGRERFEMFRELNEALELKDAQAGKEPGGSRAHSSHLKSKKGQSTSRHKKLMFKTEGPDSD
compound,measurement,setting,value
CC[C@@]1(O)C[C@H](O[C@H]2C[C@H](N(C)C)[C@H](O)[C@H](C)O2)c2c(cc3c(c2O)C(=O)c2c(O)cccc2C3=O)[C@H]1C(=O)OC,"nuclei count, normalised",[1]; [3],50.2%
same,"nuclei count, normalised",[1]; [4],38.4%
same,"p53-positive nuclei, normalised",[2]; concentration not given here,27.4% (inactive)
same,"p53-positive nuclei, normalised",[2]; [5],16.3%
CC[C@@]1(O)C[C@H](O)c2c(cc3c(c2O)C(=O)c2c(O)ccc(O)c2C3=O)[C@H]1C(=O)OC,"nuclei count, normalised",[1]; [3],83.7%
same,"nuclei count, normalised",[1]; [4],84%
same,"p53-positive nuclei, normalised",[2]; concentration not given here,23.5% (inactive)
same,"p53-positive nuclei, normalised",[2]; [5],4.09%
CC[C@@]1(O)C[C@H](O[C@H]2C[C@H](N(C)C)[C@H](O)[C@H](C)O2)c2c(cc3c(c2O)C(=O)c2c(O)ccc(O)c2C3=O)[C@H]1C(=O)OC,"nuclei count, normalised",[1]; [3],29.9%
same,"nuclei count, normalised",[1]; [4],15.5%
same,"p53-positive nuclei, normalised",[2]; concentration not given here,92.8% (active)
same,"p53-positive nuclei, normalised",[2]; [5],88.5%
CCCCC/C=C\C/C=C\C/C=C\C/C=C\CCCC(=O)Nc1cccc([N+](=O)[O-])c1,"nuclei count, normalised",[1]; [3],108%
same,"nuclei count, normalised",[1]; [4],112%
same,"p53-positive nuclei, normalised",[2]; concentration not given here,-0.154% (inactive)
same,"p53-positive nuclei, normalised",[2]; [5],-0.0854%
CN1CCC(N(C)CCC2CCOCC2)CC1,"nuclei count, normalised",[1]; [3],102%
same,"nuclei count, normalised",[1]; [4],105%
same,"p53-positive nuclei, normalised",[2]; concentration not given here,-0.0157% (inactive)
same,"p53-positive nuclei, normalised",[2]; [5],-0.151%
CN1C(=O)[C@@]23C[C@]4([C@]56C[C@@]78SS[C@@](CO)(C(=O)N7[C@@H]5Nc5ccccc56)N(C)C8=O)c5ccccc5N[C@H]4N2C(=O)[C@]1(CO)SS3,"nuclei count, normalised",[1]; [6],119%
same,"nuclei count, normalised",[1]; [7],109%
same,"nuclei count, normalised",[1]; [8],104%
same,"nuclei count, normalised",[1]; [9],98.9%
same,"nuclei count, normalised",[1]; [10],67.2%
same,"nuclei count, normalised",[1]; [11],42.7%
same,"nuclei count, normalised",[1]; [12],46.4%
same,"nuclei count, normalised",[1]; [13],36.8%
same,"nuclei count, normalised",[1]; [14],34.9%
same,"nuclei count, normalised",[1]; [15],41.7%
same,"nuclei count, normalised",[1]; [16],117%
same,"nuclei count, normalised",[1]; [17],107%
same,"nuclei count, normalised",[1]; [18],101%
same,"nuclei count, normalised",[1]; [19],85.5%
same,"nuclei count, normalised",[1]; [20],44.9%
same,"nuclei count, normalised",[1]; [21],30.9%
same,"nuclei count, normalised",[1]; [22],32.7%
same,"nuclei count, normalised",[1]; [23],24.5%
same,"nuclei count, normalised",[1]; [24],23.4%
same,"nuclei count, normalised",[1]; [25],27.3%
same,"p53-positive nuclei, normalised",[2]; [26],0.0843% (inactive)
same,"p53-positive nuclei, normalised",[2]; [27],0.192% (inactive)
same,"p53-positive nuclei, normalised",[2]; [28],0.185% (inactive)
same,"p53-positive nuclei, normalised",[2]; [29],1.67% (inactive)
same,"p53-positive nuclei, normalised",[2]; [30],83.6% (active)
same,"p53-positive nuclei, normalised",[2]; [31],95.7% (active)
same,"p53-positive nuclei, normalised",[2]; [32],94.5% (active)
same,"p53-positive nuclei, normalised",[2]; [33],72.8% (active)
same,"p53-positive nuclei, normalised",[2]; [34],12.8% (inactive)
same,"p53-positive nuclei, normalised",[2]; [35],7.98% (inactive)
same,"p53-positive nuclei, normalised",[2]; [36],-0.114%
same,"p53-positive nuclei, normalised",[2]; [37],-0.173%
same,"p53-positive nuclei, normalised",[2]; [38],0.0127%
same,"p53-positive nuclei, normalised",[2]; [39],13.4%
same,"p53-positive nuclei, normalised",[2]; [40],101%
same,"p53-positive nuclei, normalised",[2]; [41],116%
same,"p53-positive nuclei, normalised",[2]; [42],117%
same,"p53-positive nuclei, normalised",[2]; [43],105%
same,"p53-positive nuclei, normalised",[2]; [44],30.1%
same,"p53-positive nuclei, normalised",[2]; [45],12.6%
NCCc1ccccc1Br,"nuclei count, normalised",[1]; [46],86.4%
same,"nuclei count, normalised",[1]; [47],90.6%
same,"nuclei count, normalised",[1]; [48],89.9%
same,"nuclei count, normalised",[1]; [15],98.5%
same,"nuclei count, normalised",[1]; [49],92.2%
same,"nuclei count, normalised",[1]; [50],90.8%
same,"nuclei count, normalised",[1]; [51],95%
same,"nuclei count, normalised",[1]; [25],98.1%
same,"p53-positive nuclei, normalised",[2]; [52],0.0704% (inactive)
same,"p53-positive nuclei, normalised",[2]; [53],0.0834% (inactive)
same,"p53-positive nuclei, normalised",[2]; [54],0.0298% (inactive)
same,"p53-positive nuclei, normalised",[2]; [35],0.0211% (inactive)
same,"p53-positive nuclei, normalised",[2]; [55],0.101%
same,"p53-positive nuclei, normalised",[2]; [56],0.248%
same,"p53-positive nuclei, normalised",[2]; [57],-0.0657%
same,"p53-positive nuclei, normalised",[2]; [45],-0.0492%
CN1CCC(C(=O)c2cccc(NC(=O)c3c(F)cc(F)cc3F)n2)CC1,"nuclei count, normalised",[1]; [46],126%
same,"nuclei count, normalised",[1]; [47],115%
same,"nuclei count, normalised",[1]; [48],121%
same,"nuclei count, normalised",[1]; [15],116%
same,"nuclei count, normalised",[1]; [49],118%
same,"nuclei count, normalised",[1]; [50],108%
same,"nuclei count, normalised",[1]; [51],108%
same,"nuclei count, normalised",[1]; [25],105%
same,"p53-positive nuclei, normalised",[2]; [52],-0.0182% (inactive)
same,"p53-positive nuclei, normalised",[2]; [53],-0.00116% (inactive)
same,"p53-positive nuclei, normalised",[2]; [54],-0.0434% (inactive)
same,"p53-positive nuclei, normalised",[2]; [35],-0.0859% (inactive)
same,"p53-positive nuclei, normalised",[2]; [55],-0.0846%
same,"p53-positive nuclei, normalised",[2]; [56],0.109%
same,"p53-positive nuclei, normalised",[2]; [57],0.0583%
same,"p53-positive nuclei, normalised",[2]; [45],-0.136%
CC[n+]1c(-c2ccccc2)c2cc(N)ccc2c2ccc(N)cc21,"nuclei count, normalised",[1]; [6],102%
same,"nuclei count, normalised",[1]; [7],108%
same,"nuclei count, normalised",[1]; [8],106%
same,"nuclei count, normalised",[1]; [9],111%
same,"nuclei count, normalised",[1]; [10],111%
same,"nuclei count, normalised",[1]; [11],102%
same,"nuclei count, normalised",[1]; [12],117%
same,"nuclei count, normalised",[1]; [13],107%
same,"nuclei count, normalised",[1]; [14],105%
same,"nuclei count, normalised",[1]; [15],83.1%
same,"nuclei count, normalised",[1]; [3],104%
same,"nuclei count, normalised",[1]; [16],104%
same,"nuclei count, normalised",[1]; [17],109%
same,"nuclei count, normalised",[1]; [18],106%
same,"nuclei count, normalised",[1]; [19],109%
same,"nuclei count, normalised",[1]; [20],109%
same,"nuclei count, normalised",[1]; [21],99.5%
same,"nuclei count, normalised",[1]; [22],104%
same,"nuclei count, normalised",[1]; [23],99.7%
same,"nuclei count, normalised",[1]; [24],98.5%
same,"nuclei count, normalised",[1]; [25],75.3%
same,"nuclei count, normalised",[1]; [4],97.4%
same,"p53-positive nuclei, normalised",[2]; [26],0.0282% (inactive)
same,"p53-positive nuclei, normalised",[2]; [27],0.101% (inactive)
same,"p53-positive nuclei, normalised",[2]; [28],-0.0128% (inactive)
same,"p53-positive nuclei, normalised",[2]; [29],-0.0168% (inactive)
same,"p53-positive nuclei, normalised",[2]; [30],0.329% (inactive)
same,"p53-positive nuclei, normalised",[2]; [31],3.12% (inactive)
same,"p53-positive nuclei, normalised",[2]; [32],7.73% (inactive)
same,"p53-positive nuclei, normalised",[2]; [33],12.2% (inactive)
same,"p53-positive nuclei, normalised",[2]; [34],19.5% (inactive)
same,"p53-positive nuclei, normalised",[2]; [35],103% (active)
same,"p53-positive nuclei, normalised",[2]; concentration not given here,34.3% (inactive)
same,"p53-positive nuclei, normalised",[2]; [36],0.0668%
same,"p53-positive nuclei, normalised",[2]; [37],0.166%
same,"p53-positive nuclei, normalised",[2]; [38],-0.00293%
same,"p53-positive nuclei, normalised",[2]; [39],-0.0711%
same,"p53-positive nuclei, normalised",[2]; [40],0.21%
same,"p53-positive nuclei, normalised",[2]; [41],1.53%
same,"p53-positive nuclei, normalised",[2]; [42],4.81%
same,"p53-positive nuclei, normalised",[2]; [43],11.9%
same,"p53-positive nuclei, normalised",[2]; [44],38.2%
same,"p53-positive nuclei, normalised",[2]; [45],127%
same,"p53-positive nuclei, normalised",[2]; [5],45.3%
